Data reported in PubChem BioAssay (NCI).
Compounds without any hit were thinned out: in the full panel of roughly 83,000, 20% have a hit.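 Step 1: grow cells in 96-well plates. Step 2: add test compound at a single concentration. Step 3: incubate 48 h. Step 4: record percent growth.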 A number with no mark means an inactive call. Calls of active or inactive are those of the source. Rule for the calls: active = growth percent below 10; inactive = the rest.

Key:
Assay in all cases: NCI-60 one-dose screen, 48 h (100 = growth as untreated, 0 = no growth, -100 = all killed)
Conditions in all cases: 10 µM unless noted
[1] = system: HCT-15 colon
[2] = system: HT29 colon
[3] = system: SNB-19 CNS
[4] = system: U251 CNS
[5] = system: PC-3 prostate
[6] = system: SK-MEL-5 melanoma
[7] = system: UACC-62 melanoma
[8] = system: LOX IMVI melanoma
[9] = system: SK-MEL-28 melanoma
[10] = system: SK-MEL-2 melanoma
[11] = system: EKVX NSCLC
[12] = system: SN12C renal
[13] = system: UO-31 renal
[14] = system: ACHN renal
[15] = system: A498 renal
[16] = system: CCRF-CEM leukemia
[17] = system: MOLT-4 leukemia
[18] = system: CAKI-1 renal
[19] = system: TK-10 renal

Row | Structure (SMILES) | growth [1] | growth [2] | growth [3] | growth [4] | growth [5] | growth [6] | growth [7] | growth [8] | growth [9] | growth [10] | growth [11] | growth [12] | growth [13] | growth [14] | growth [15] | growth [16] | growth [17] | growth [18] | growth [19]
1 | NC(=O)CCCN1C/C(=C\c2ccccc2)C(=O)c2ccccc21 | 105% | 93.2% | 88.7% | 96.7% | 89.6% | 104% | 87.2% | 104% | 95.7% | 90.4% | 106% | 92.4% | 78.1% | 98.7% | 107% | 110% | 104% | – | –
2 | CCCCCCN1CSC(=S)N(CCCCCC)C1 | 103% | 115% | 106% | 103% | 83.6% | 94.5% | 95.3% | 91.8% | 102% | 124% | 91.7% | 104% | 79.3% | 109% | 94.2% | 88.2% | 107% | 81.3% | –
3 | CCOC(=O)c1cn2c3c(cc(C)cc3c1=O)C(=O)/C(=C/c1ccccc1)C2 | 109% | 105% | 84.4% | 83.3% | 99% | 91.3% | 68.1% | 94.5% | 93.8% | 95.5% | 101% | 94.2% | 57.6% | 91.3% | 86.9% | 93.5% | 86.9% | – | 75%
4 | CCOC(=O)c1cn2c3c(cccc3c1=O)C(=O)/C(=C/c1cccc(Cl)c1Cl)C2 | 117% | 99.9% | 94.9% | 94.6% | 90.8% | 91.2% | 67.9% | 99.7% | 106% | 87.7% | 99.3% | 94.2% | 61.7% | 106% | 99.1% | 99.2% | 102% | 91.6% | –
5 | Cn1ccc(Nc2nccc(Oc3ccc(C(=O)Nc4cccc(F)c4)c(Cl)c3)n2)c1 | 91.9% | 100% | 77.6% | 96.2% | 63.6% | 39.5% | 66.8% | 91.9% | 96.6% | 58% | 47.1% | 73.4% | 62.6% | 44.7% | 46.9% | 58.4% | 83.3% | 69.6% | –
6 | FC(F)(F)c1cccc(-c2cn3c(ccc4ccccc43)n2)c1 | 90.9% | 102% | 100% | 86.9% | 83% | 92.4% | 79.9% | 90.1% | 115% | 102% | 85.4% | – | 68.1% | 90.3% | 94.9% | 105% | 104% | 71.4% | 122%
7 | O=[N+]([O-])c1ccc(Sc2ncccn2)c([N+](=O)[O-])c1 | 38.9% | 62.2% | 99.3% | 78.6% | 32.9% | 76.7% | 60.7% | 68.1% | 71.9% | 48.5% | 65.8% | 58.5% | 1.15% (active) | 27.8% | 72.5% | -37.2% (active) | -25.8% (active) | – | 53.7%
8 | COc1ccc(-n2c(-c3ccccc3)c(-c3ccccc3)c3c(SCC(=O)N/N=C/c4ccc(Cl)cc4)ncnc32)cc1 | 105% | 94.4% | 100% | 91.6% | 83.3% | 86.9% | 86.7% | 88.4% | 104% | 107% | 87% | – | 74.5% | 101% | 75.6% | 93.4% | 97% | 87.9% | 108%
9 | CCCCOc1ccc(/C=C2/SC(N3CCCC3)=NC2=O)cc1 | 97.2% | 94.6% | 92.8% | 84.6% | 88.7% | 95.2% | 87.4% | 96.2% | 101% | 105% | 94.5% | 87.3% | 82.4% | 103% | 91.3% | 84.3% | 95.6% | 96.8% | –
10 | CC(C)CSc1nc(NN)c(C#N)c(-c2ccccc2)n1 | 86.6% | 103% | 88.8% | 95.3% | 89.3% | 91.1% | 95.3% | 90.6% | 107% | 101% | 91.4% | 104% | 81.7% | 92.8% | 69.1% | 97.4% | 104% | 90.3% | –
11 | CC(C)C(C(=O)NCCN1CCOCC1)N1C(=O)/C(=C/c2ccc(Br)cc2)SC1=S (centres undefined) | 99.9% | 109% | 92.5% | 98% | 90.1% | 98.2% | 87.8% | 99% | 96.9% | 93.9% | 104% | – | 84.9% | 101% | 96.8% | 97.8% | 102% | 97.9% | 121%
12 | Cc1cc(N/N=C/c2nc(-c3ccc(Br)cc3)oc2C)c2cc(Br)ccc2n1 | 6.22% (active) | -16.1% (active) | 41.7% | -9.51% (active) | 77.2% | 92.9% | 73.9% | -37.6% (active) | 24.7% | 99% | 90.9% | 26.8% | 58.7% | 64.9% | 85.7% | -4.62% (active) | 7.29% (active) | 88.3% | –
13 | C1=Cc2ccccc2N(c2nnc(-c3ccccc3)o2)c2ccccc21 | 45.8% | 102% | 96.7% | 66.8% | 60.6% | 72% | 86.4% | 79.9% | 98.2% | 108% | 94.3% | 96.2% | 83.9% | 95.1% | 80% | 73.9% | 83.5% | 83.3% | –
14 | CC(C)(C)n1cc(-c2ccnc(NCCCNS(=O)(=O)c3ccccc3)c2)c(-c2cccc(O)c2)n1 | -4.07% (active) | 8.45% (active) | 76% | 48.5% | 30.3% | 16.1% | 59.8% | -43.3% (active) | 44.1% | 60.1% | 57.3% | – | 55.7% | 45.6% | 40.2% | 35.1% | 32.1% | 52.9% | 89.7%
15 | COc1ccc(-c2nc3sc(-c4cc(OC)c(OC)c(OC)c4)nn3c2/C=C2/C(=O)Nc3ccc(F)cc32)cc1 | -3.94% (active) | -49.9% (active) | 11% | -87.4% (active) | -25% (active) | -39.2% (active) | -26.1% (active) | 17.8% | -72.8% (active) | -10.8% (active) | – | -29.2% (active) | -33.4% (active) | -15.7% (active) | 96.7% | 20.6% | – | 4.52% (active) | -52.2% (active)
16 | Cc1c(C(=N)C(C#N)C#N)c(=N)oc2c1ccc1ccccc12 | 74.2% | 93.3% | 103% | 87.4% | 97.8% | 83.7% | 78.3% | 92.8% | 124% | 26.6% | 26.9% | 88.7% | 85.5% | 86.4% | 85.2% | 66.1% | 64.3% | – | 121%
17 | CC(=O)Nc1ccc(/C=C/C(=O)c2ccccc2)cc1 | 91.9% | 83.8% | 77.7% | 74.7% | 66.8% | 100% | 96.6% | 93% | 103% | 107% | 112% | 87.5% | 71.3% | 95.3% | 73.4% | 31% | 75.5% | – | 110%
